Experiment [1] concerns the target Albumin (Bos taurus) (UniProt P02769). In words: bovine serum albumin binders on microarray, profiling panel, artefact control for SMM control protein annotation, biochemical, small-molecule microarray, Alexa647 label, 635/667 nm fluorescence (AID 1118).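 Also: score merges 667 nm emission intensity and signal-to-noise per printed compound spot.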 The following applies: BSA-A647 binding, fluorescence 635 nm, higher = more signal.
Experiment [2] can be described thus: small-molecule microarray binders of probe aXIP, primary screen, biochemical, NeuroSMM set, 635/667 nm fluorescence (AID 1119).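 Also: probe is the protein aXip251-270 applied at 1 µg/mL to compound-printed slides; binding of probe to printed compounds measured as 667 nm fluorescence plus signal to noise.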 The note with it: higher = more signal, called active from +8 up or from −8 down.
The nature of experiment [3]: small-molecule binders of probe aNOTCH3, primary screen, biochemical, small-molecule microarray, 635/667 nm fluorescence (AID 1120).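 Also: probe is a biotin-tagged antibody raised against NOTCH3 rather than NOTCH3 protein; score merges spot fluorescence near 667 nm with spot signal to noise.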 The note with it: higher = more signal.
The nature of experiment [4]: small-molecule binders of probe aNOTCH2, primary screen, biochemical, small-molecule microarray, 635/667 nm fluorescence (AID 1121).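 Also: score merges feature fluorescence read at 667 nm with its signal to noise.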 The following applies: higher = more signal.
Experiment [5] concerns the target Carbonic anhydrase 2 (Homo sapiens) (UniProt P00918). In words: CAII small-molecule binders, profiling panel, biochemical, small-molecule microarray, Alexa647-labelled CAII (AID 1122). The note with it: CAII-A647 binding fluorescence, higher = more signal.
Experiment [6] in a line: COS7 lysate on small-molecule microarray, probe aHis, 635 nm (AID 1123).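 Also: z-score combines 667nm fluorescence intensity with signal-to-noise per printed compound spot.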 The following applies: COS7 cell lysate, fluorescence, higher = more signal.
Experiment [7] can be described thus: compound binding in COS7 lysate, probe aLAP1, primary screen, cell lysate, small-molecule microarray (AID 1124).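 Also: lysate comes from COS7 cells expressing LAP1 and is applied at 0.3 µg/mL; score merges spot fluorescence near 667 nm with signal-to-noise over triplicate slides.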 The following applies: probe aLAP1, fluorescence, higher = more signal.
Experiment [8] deals with Sam68 (KHDRBS1). In words: Sam68 small-molecule binders, primary screen, biochemical, small-molecule microarray, 635 nm fluorescence (AID 1125).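 Also: score merges 667 nm channel intensity with signal to noise over triplicate slides.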 The note with it: small-molecule microarray binding, higher = more signal.
Experiment [9] relates to Chordin-like protein 2 (CHRDL2). Nature of the experiment: CHRDL2 small-molecule binders, primary screen, biochemical, small-molecule microarray, 635 nm fluorescence (AID 1126).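 Also: printed compound slides probed with Chrdl2 protein at 4 µg/mL for 1 h at 4 C; score merges 667 nm emission intensity with signal to noise over three replicate slides.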 The note with it: small-molecule microarray binding, fluorescence 635 nm; higher = more signal.
The target of experiment [10] is Concanavalin-A (Canavalia ensiformis) (UniProt P02866). Nature of the experiment: ConA small-molecule binders, primary screen, artefact control for SMM control protein annotation, biochemical, small-molecule microarray, Alexa647 label, 635 nm (AID 1127).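 Also: z combines 667 nm emission intensity with signal-to-noise across three replicate slides.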 The note with it: ConA-A647 binding fluorescence, higher = more signal.
A short description of experiment [11]: anti-His antibody binders, primary screen, artefact control for SMM control protein annotation, biochemical, small-molecule microarray, 635 nm fluorescence (AID 1128).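 Also: score merges feature fluorescence with signal-to-noise for each printed compound spot.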 The note with it: anti-His Alexa647 antibody binding, higher = more signal.
Experiment [12] has as its system Human papillomavirus type 1a E7 protein (residues 1-88). Nature of the experiment: HPV1a E7 small-molecule binders, primary screen, biochemical, small-molecule microarray, residues 1-88, 635 nm (AID 1129). The following applies: small-molecule microarray binding, fluorescence 635 nm; higher = more signal.
Experiment [13] addresses Focal adhesion kinase 1 (Homo sapiens) (UniProt Q05397). In words: small-molecule microarray binders of FAK, primary screen, biochemical, 635/667 nm fluorescence, BSA, DTT (AID 1130).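 Also: composite of spot emission at 667 nm and signal to noise over triplicate slides.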 The note with it: PTK2 binding, 635 nm fluorescence, higher = more signal.
Experiment [14] concerns Fibrinogen (Alexa647-labelled). In words: fibrinogen binders on compound microarrays, profiling panel, artefact control for SMM control-protein annotation, biochemical, small-molecule microarray, 635/667 nm fluorescence (AID 1131).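 Also: z-score merges 667 nm fluorescence with per-spot signal-to-noise over triplicate slides.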 The note with it: fibrinogen-A647 binding fluorescence, higher = more signal.
Experiment [15] addresses Follistatin (Homo sapiens) (UniProt P19883). In words: follistatin binders on small-molecule microarrays, primary screen, biochemical, small-molecule microarray, 635/667 nm fluorescence (AID 1132). The note with it: FST binding, 635 nm fluorescence, higher = more signal.
In experiment [16] the target is Fibroblast growth factor 2 (Homo sapiens) (UniProt P09038). Nature of the experiment: FGF2 binders on small-molecule microarrays, primary screen, biochemical, small-molecule microarray, 635/667 nm fluorescence (AID 1133). The note with it: small-molecule microarray binding, FGF2, fluorescence 635/667; higher = more signal.
Experiment [17] in a line: mitochondrial membrane potential change in A549 cells, profiling panel, cell-based, JC-1 fluorescence, basal, 24 h, 100 nL (AID 1138).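 Also: A549 lung adenocarcinoma cells under basal conditions with no added stimulus; test concentration not given here.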 The note with it: higher = more signal.
Experiment [18] has as its system Lefty1. Nature of the experiment: Lefty1 binders on small-molecule microarrays, primary screen, biochemical, small-molecule microarray, 635/667 nm fluorescence (AID 1139). The following applies: small-molecule microarray binding, fluorescence 635/667; higher = more signal.
Experiment [19] relates to wheat germ agglutinin (Triticum aestivum), Alexa647-labelled. Nature of the experiment: wheat germ agglutinin binders on compound microarrays, profiling panel, artefact control for SMM control-protein annotation, biochemical, small-molecule microarray, 635/667 nm fluorescence (AID 1140).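 Also: score merges 667 nm feature emission with signal to noise over triplicate slides.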 The following applies: WGA-A647 binding, 635 nm fluorescence, higher = more signal.
The target in experiment [20] is Luciferin 4-monooxygenase (Photinus pyralis) (UniProt P08659). Nature of the experiment: firefly luciferase enzyme inhibitors, primary screen, biochemical, luminescence, purified enzyme, 2006 set (AID 1141).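 Also: cell-free assay with purified firefly luciferase at 100 ng per well in PBS; test concentration not given here.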 The following applies: SteadyGlo luminescence, 30 min, higher = more signal, called active from +8 up or from −8 down.

Calls of active or inactive are those of the source.

Sequence of Follistatin (Homo sapiens) (P19883 whole entry, looked up): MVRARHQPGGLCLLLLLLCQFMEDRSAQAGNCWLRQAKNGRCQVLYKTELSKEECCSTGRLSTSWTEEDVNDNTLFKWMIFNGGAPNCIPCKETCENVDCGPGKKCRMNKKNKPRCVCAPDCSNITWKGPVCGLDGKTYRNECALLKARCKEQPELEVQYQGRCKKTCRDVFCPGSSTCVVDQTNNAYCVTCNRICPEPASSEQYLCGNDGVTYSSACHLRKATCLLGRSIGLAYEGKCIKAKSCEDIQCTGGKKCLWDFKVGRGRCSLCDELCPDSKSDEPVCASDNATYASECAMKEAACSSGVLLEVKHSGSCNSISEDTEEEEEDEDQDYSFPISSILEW
Sequence of Focal adhesion kinase 1 (Homo sapiens) (Q05397 whole entry, looked up): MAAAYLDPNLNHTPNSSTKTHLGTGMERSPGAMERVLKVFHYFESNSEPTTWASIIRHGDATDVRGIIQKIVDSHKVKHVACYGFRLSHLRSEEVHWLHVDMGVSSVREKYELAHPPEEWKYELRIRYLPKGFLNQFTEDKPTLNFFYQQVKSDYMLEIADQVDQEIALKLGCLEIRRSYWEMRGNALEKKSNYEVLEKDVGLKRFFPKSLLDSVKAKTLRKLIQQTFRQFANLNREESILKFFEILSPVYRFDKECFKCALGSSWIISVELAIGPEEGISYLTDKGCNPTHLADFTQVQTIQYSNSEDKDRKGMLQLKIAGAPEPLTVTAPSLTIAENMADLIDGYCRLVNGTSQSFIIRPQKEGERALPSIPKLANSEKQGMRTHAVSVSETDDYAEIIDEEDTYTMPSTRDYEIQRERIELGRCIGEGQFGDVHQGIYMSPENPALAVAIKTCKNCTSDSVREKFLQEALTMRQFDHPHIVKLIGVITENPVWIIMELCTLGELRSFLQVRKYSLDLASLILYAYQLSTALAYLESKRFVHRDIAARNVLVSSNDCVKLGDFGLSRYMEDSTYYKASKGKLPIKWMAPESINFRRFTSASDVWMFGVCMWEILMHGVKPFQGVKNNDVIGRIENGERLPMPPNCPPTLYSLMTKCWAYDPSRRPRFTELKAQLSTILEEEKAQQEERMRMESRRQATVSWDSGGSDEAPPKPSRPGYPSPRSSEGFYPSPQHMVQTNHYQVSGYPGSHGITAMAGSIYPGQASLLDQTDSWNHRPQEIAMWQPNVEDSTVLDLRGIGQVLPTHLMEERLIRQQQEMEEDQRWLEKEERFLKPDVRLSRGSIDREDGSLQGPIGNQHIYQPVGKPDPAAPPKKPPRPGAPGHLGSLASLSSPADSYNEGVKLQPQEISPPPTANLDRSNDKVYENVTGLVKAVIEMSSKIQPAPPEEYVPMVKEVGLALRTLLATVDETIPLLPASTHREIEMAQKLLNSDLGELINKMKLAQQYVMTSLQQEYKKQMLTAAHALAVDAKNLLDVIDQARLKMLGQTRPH
Sequence of Luciferin 4-monooxygenase (Photinus pyralis) (P08659 whole entry, looked up): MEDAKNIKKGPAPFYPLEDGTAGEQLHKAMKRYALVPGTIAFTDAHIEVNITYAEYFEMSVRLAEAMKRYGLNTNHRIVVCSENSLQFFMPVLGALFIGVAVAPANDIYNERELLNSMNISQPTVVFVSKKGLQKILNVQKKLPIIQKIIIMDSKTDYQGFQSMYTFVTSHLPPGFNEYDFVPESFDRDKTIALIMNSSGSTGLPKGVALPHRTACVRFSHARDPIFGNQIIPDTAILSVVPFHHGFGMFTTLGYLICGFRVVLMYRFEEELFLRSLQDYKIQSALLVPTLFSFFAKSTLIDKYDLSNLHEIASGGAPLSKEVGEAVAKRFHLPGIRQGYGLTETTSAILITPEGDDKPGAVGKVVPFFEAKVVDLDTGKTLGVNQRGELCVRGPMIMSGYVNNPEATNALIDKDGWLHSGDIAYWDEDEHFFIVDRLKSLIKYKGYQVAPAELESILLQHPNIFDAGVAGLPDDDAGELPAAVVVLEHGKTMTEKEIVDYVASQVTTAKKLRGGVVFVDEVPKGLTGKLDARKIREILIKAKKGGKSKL
Sequence of Concanavalin-A (Canavalia ensiformis) (P02866 whole entry, looked up): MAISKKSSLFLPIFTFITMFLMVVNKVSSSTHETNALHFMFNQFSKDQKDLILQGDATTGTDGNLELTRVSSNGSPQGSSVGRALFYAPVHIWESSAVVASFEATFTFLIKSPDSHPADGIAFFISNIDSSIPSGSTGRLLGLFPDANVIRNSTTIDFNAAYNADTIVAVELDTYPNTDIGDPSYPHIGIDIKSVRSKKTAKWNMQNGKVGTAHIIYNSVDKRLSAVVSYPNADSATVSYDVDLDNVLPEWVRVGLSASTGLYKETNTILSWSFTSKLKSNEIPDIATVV
Sequence of Albumin (Bos taurus) (P02769 whole entry, looked up): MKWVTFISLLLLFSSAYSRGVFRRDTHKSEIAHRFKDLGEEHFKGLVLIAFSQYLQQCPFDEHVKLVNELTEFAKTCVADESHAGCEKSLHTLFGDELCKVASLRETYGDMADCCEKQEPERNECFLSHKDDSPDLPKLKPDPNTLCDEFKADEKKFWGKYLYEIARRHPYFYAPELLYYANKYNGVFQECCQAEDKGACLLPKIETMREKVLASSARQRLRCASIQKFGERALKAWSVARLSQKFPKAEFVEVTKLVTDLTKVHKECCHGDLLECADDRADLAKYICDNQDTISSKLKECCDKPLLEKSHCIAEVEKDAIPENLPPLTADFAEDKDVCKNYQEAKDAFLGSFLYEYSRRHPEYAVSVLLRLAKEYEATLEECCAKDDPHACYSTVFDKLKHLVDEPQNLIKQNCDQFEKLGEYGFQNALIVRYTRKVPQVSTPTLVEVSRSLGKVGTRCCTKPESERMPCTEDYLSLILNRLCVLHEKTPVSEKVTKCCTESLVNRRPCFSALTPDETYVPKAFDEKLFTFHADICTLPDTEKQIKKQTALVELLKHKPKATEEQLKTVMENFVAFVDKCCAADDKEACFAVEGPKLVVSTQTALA
Sequence of Fibroblast growth factor 2 (Homo sapiens) (P09038 whole entry, looked up): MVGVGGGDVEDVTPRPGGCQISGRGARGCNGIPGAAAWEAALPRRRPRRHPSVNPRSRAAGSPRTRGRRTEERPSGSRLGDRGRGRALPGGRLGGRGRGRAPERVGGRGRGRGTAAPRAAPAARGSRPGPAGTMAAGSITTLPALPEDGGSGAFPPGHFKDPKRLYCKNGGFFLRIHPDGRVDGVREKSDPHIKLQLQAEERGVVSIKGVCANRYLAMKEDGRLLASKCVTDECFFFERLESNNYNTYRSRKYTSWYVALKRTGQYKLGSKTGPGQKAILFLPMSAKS

In the case of `COC(=O)C(CC#Cc1ccc2c(c1)[C@]1(C(=O)N2)[C@H](c2ccccc2OCCO)N2[C@H](c3ccccc3)[C@H](c3ccccc3)OC(=O)[C@H]2[C@@H]1C(=O)N1CCCCCCC1)C(=O)OC`, the composite z-score is -0.314 in [1]; 2.02 in [3]; 1.1 in experiment [4]; 1.03 in experiment [5]; 4.9 in experiment [6]; 1.41 in experiment [7]. In addition, the composite z-score in experiment [8] is 1.33; in experiment [9], 1.66; in experiment [10], 0.773; in [11], 0.925; in [12], 1.35; in experiment [13] it was 4.83. For the same compound, the composite z-score is 0.0834 in experiment [14]; 1.56 in [15]; -0.0426 in [16]; 1.73 in experiment [18]; 1.66 in experiment [19]. Moreover, the composite Z-score in experiment [2] was 8.74 (active). Also, the z-score is 0.547 in experiment [17] and -1.08 (inactive) in experiment [20].

With `Cc1ccc(N2C(=O)c3ccccc3[C@](C)(C(=O)NC3CC3)[C@@H]2c2ccc(CO)cc2)nc1`, the composite z-score in [1] is -0.0191; in [3] it was -0.132; in experiment [4] it was -0.0698; in [5], 0.78; in [6] it was 0.529; in [7] it was 1.18. Also, the composite z-score is -0.501 in experiment [8]; 0.407 in [9]; -0.816 in [10]; -0.373 in experiment [11]; -0.644 in [12]; -0.0892 in [13]. Further, the composite z-score was -0.777 in experiment [14]; 1.22 in experiment [15]; 0.373 in experiment [16]; -0.105 in experiment [18]; 0.618 in experiment [19]. In experiment [2], the composite Z-score was 0.186 (inactive). In addition, the z-score was 1.13 in experiment [17] and -1.5 (inactive) in [20].

On to `COC(=O)C(CC#Cc1ccc2c(c1)[C@]1(C(=O)N2)[C@H](C(=O)O)[C@H]2C(=O)O[C@H](c3ccccc3)[C@H](c3ccccc3)N2[C@@H]1c1ccc(OCCO)cc1)C(=O)OC`, for which the composite z-score is 0.956 in experiment [1]; 0.123 in experiment [3]; -0.0333 in experiment [4]; 0.703 in experiment [5]; 2.07 in experiment [6]; 0.279 in experiment [7]. Further, the composite z-score in experiment [8] was 1.3; in [9], -0.756; in experiment [10], 1.2; in experiment [11], 0.479; in experiment [12], 1.24; in [13], 0.918. Moreover, the composite z-score in experiment [14] was 0.812; in experiment [15], 0.0447; in [16] it was 0.549; in experiment [18], 0.943; in experiment [19], 1.43. For the same compound, in experiment [2], the composite Z-score was -0.908 (inactive). The results for the z-score in experiment [17] and in experiment [20] were -0.22 and -4.03 (inactive), respectively.

On to `CCCNC(=O)[C@@]1(Sc2ccc(C)cc2)CC(=O)N(Cc2cc(C(F)(F)F)cc(C(F)(F)F)c2)[C@@H]1c1ccc(CO)cc1I`, for which the composite z-score was 0.502 in experiment [1]; -0.125 in [3]; 0.0042 in experiment [4]; 0.883 in experiment [5]; 0.918 in experiment [6]; 0.349 in experiment [7]. For the same compound, the composite z-score in experiment [8] is 0.354; in [9], -0.605; in [10], -0.12; in [11], -0.187; in experiment [12], -0.574; in experiment [13], -0.101. In addition, the composite z-score was -0.0242 in experiment [14]; -0.0247 in experiment [15]; -1.22 in experiment [16]; -0.487 in experiment [18]; -0.405 in experiment [19]. Further, in [2], the composite Z-score is 0.414 (inactive). Also, the z-score in [17] was -0.283; in experiment [20], -0.839 (inactive).

Regarding `CC(C)(C)OC(=O)CC[C@]1(C(=O)NCc2ccccc2)N=C(c2ccc(OCCCO)cc2)O[C@H]1c1ccccc1N=[N+]=[N-]`, the composite z-score in experiment [1] was 1; in experiment [3], 0.197; in experiment [4], 0.0272; in experiment [5], 0.498; in experiment [6], 2.97; in experiment [7], 0.521. In addition, the composite z-score is 1.34 in experiment [8]; -0.0443 in experiment [9]; 1.16 in [10]; 2.59 in experiment [11]; 1.25 in [12]; 0.245 in experiment [13]. The composite z-score in [14] is 1.01; in experiment [15] it was 1.42; in experiment [16], 1.3; in experiment [18], 0.459; in experiment [19], 1.42. Moreover, in experiment [2], the composite Z-score was -0.286 (inactive). Moreover, the values for the z-score in experiment [17] and in [20] were 0.566 and -9.8 (active), respectively.

Values taken from PubChem BioAssay.
